# From the supplement of paper PMC10077471
# Whole data set: some 1,900 compounds, median “excess over highest single agent (ExcessHSA) synergy score, 6x6 matrix” near -83, cut for the lowest 2% near -370. What follows is part of a selection rich in the lowest values, with near analogues and random picks from the rest.
# System: NCI-H446
# Assay: excess over highest single agent (ExcessHSA) synergy score, 6x6 matrix; higher = less synergy (more negative = stronger synergy)
# Details: 72 h; CellTiter-Glo viability
row,SMILES,excess over highest single agent
1,O=C(N[C@@H](COc1ccc2[nH]c(=O)[nH]c2c1)c1ccccc1)c1cccn(Cc2ccc(F)c(F)c2)c1=O + Cc1sc2c(c1C)C(c1ccc(Cl)cc1)=N[C@@H](CC(=O)OC(C)(C)C)c1nnc(C)n1-2 [NCGC00250412-19],-158
2,Cc1c(CN2CCN(S(C)(=O)=O)CC2)sc2c(N3CCOCC3)nc(-c3cnc(N)nc3)nc12 + Cc1sc2c(c1C)C(c1ccc(Cl)cc1)=N[C@@H](CC(=O)OC(C)(C)C)c1nnc(C)n1-2 [NCGC00250412-19],-334
3,CN[C@H]1CCc2cc(OC)c(OC)c(OC)c2-c2ccc(OC)c(=O)cc21 + Cc1sc2c(c1C)C(c1ccc(Cl)cc1)=N[C@@H](CC(=O)OC(C)(C)C)c1nnc(C)n1-2 [NCGC00250412-19],-167
4,CN(CC(=O)N(Cc1ccc(C2CCCCC2)cc1)c1ccc(C(=O)O)c(O)c1)S(=O)(=O)c1c(F)c(F)c(F)c(F)c1F + Cc1sc2c(c1C)C(c1ccc(Cl)cc1)=N[C@@H](CC(=O)OC(C)(C)C)c1nnc(C)n1-2 [NCGC00250412-19],-91.4
5,O=C(O)C(O)Cc1ccc(O)c(O)c1 (configuration not stated) + Cc1sc2c(c1C)C(c1ccc(Cl)cc1)=N[C@@H](CC(=O)OC(C)(C)C)c1nnc(C)n1-2 [NCGC00250412-19],-9.7
6,Cc1cnc(Nc2cccc(CN3CCOCC3)c2)nc1Nc1cccc(S(=O)(=O)NC(C)(C)C)c1 + Cc1sc2c(c1C)C(c1ccc(Cl)cc1)=N[C@@H](CC(=O)OC(C)(C)C)c1nnc(C)n1-2 [NCGC00250412-19],108
7,COC1=C(OC)C(=O)C(C/C=C(\C)CC/C=C(\C)CC/C=C(\C)CC/C=C(\C)CC/C=C(\C)CC/C=C(\C)CC/C=C(\C)CC/C=C(\C)CC/C=C(\C)CCC=C(C)C)=C(C)C1=O + Cc1sc2c(c1C)C(c1ccc(Cl)cc1)=N[C@@H](CC(=O)OC(C)(C)C)c1nnc(C)n1-2 [NCGC00250412-19],-97.2
8,COc1cc(OC)c(NC(=O)Nc2cc(C)on2)cc1Cl + Cc1sc2c(c1C)C(c1ccc(Cl)cc1)=N[C@@H](CC(=O)OC(C)(C)C)c1nnc(C)n1-2 [NCGC00250412-19],-142
9,Cc1nc(Nc2n[nH]c3c2CN(C(=O)N[C@H](CN(C)C)c2ccccc2)C3(C)C)c2sccc2n1 + Cc1sc2c(c1C)C(c1ccc(Cl)cc1)=N[C@@H](CC(=O)OC(C)(C)C)c1nnc(C)n1-2 [NCGC00250412-19],-503
10,O=C(Nc1cccc(Nc2ncc(Br)c(NCCc3cnc[nH]3)n2)c1)N1CCCC1 + Cc1sc2c(c1C)C(c1ccc(Cl)cc1)=N[C@@H](CC(=O)OC(C)(C)C)c1nnc(C)n1-2 [NCGC00250412-19],-166
11,Oc1ccc(-c2ccc(-c3cc(Nc4cccc(CNC5CC5)c4)n[nH]3)cc2)c(O)c1 + Cc1sc2c(c1C)C(c1ccc(Cl)cc1)=N[C@@H](CC(=O)OC(C)(C)C)c1nnc(C)n1-2 [NCGC00250412-19],79.8
12,C[C@H](Cc1ccc(O)c(O)c1)[C@@H](C)Cc1ccc(O)c(O)c1 + Cc1sc2c(c1C)C(c1ccc(Cl)cc1)=N[C@@H](CC(=O)OC(C)(C)C)c1nnc(C)n1-2 [NCGC00250412-19],-373
13,CCC(=O)N[C@H]1CC[C@H](C(=O)N(C)c2ccc(-c3nc4ccccc4o3)cc2)C1 + Cc1sc2c(c1C)C(c1ccc(Cl)cc1)=N[C@@H](CC(=O)OC(C)(C)C)c1nnc(C)n1-2 [NCGC00250412-19],-57
14,CN1CCN(Cc2ccc(NC(=O)Nc3ccc(Oc4cc(NC(=O)C5CC5)ncn4)cc3)cc2C(F)(F)F)CC1 + Cc1sc2c(c1C)C(c1ccc(Cl)cc1)=N[C@@H](CC(=O)OC(C)(C)C)c1nnc(C)n1-2 [NCGC00250412-19],-34.2
15,COc1cc2ncnc(Nc3cc(Br)c(O)c(Br)c3)c2cc1OC + Cc1sc2c(c1C)C(c1ccc(Cl)cc1)=N[C@@H](CC(=O)OC(C)(C)C)c1nnc(C)n1-2 [NCGC00250412-19],-207
16,CC(=O)N(C)C1(c2ccccc2)CCN(CCC[C@]2(c3ccc(Cl)c(Cl)c3)CCCN(C(=O)c3ccccc3)C2)CC1 + Cc1sc2c(c1C)C(c1ccc(Cl)cc1)=N[C@@H](CC(=O)OC(C)(C)C)c1nnc(C)n1-2 [NCGC00250412-19],-142
17,Cn1cc(C2=C(c3c4n(c5ccccc35)CCC(CN)C4)C(=O)NC2=O)c2ccccc21 (configuration not stated) + Cc1sc2c(c1C)C(c1ccc(Cl)cc1)=N[C@@H](CC(=O)OC(C)(C)C)c1nnc(C)n1-2 [NCGC00250412-19],-42.8
18,C[C@@H](N)c1ccc(C(=O)Nc2ccnc3[nH]ccc23)cc1 + Cc1sc2c(c1C)C(c1ccc(Cl)cc1)=N[C@@H](CC(=O)OC(C)(C)C)c1nnc(C)n1-2 [NCGC00250412-19],125
19,OC1CCC(Nc2ncc3nc(Nc4c(F)cc(F)cc4F)n([C@@H]4CCOC4)c3n2)CC1 (some centres not stated) + Cc1sc2c(c1C)C(c1ccc(Cl)cc1)=N[C@@H](CC(=O)OC(C)(C)C)c1nnc(C)n1-2 [NCGC00250412-19],17.3

row,SMILES,excess over highest single agent
1,CO[C@H]1[C@H](O)[C@@H](O)[C@H](n2c3c(Cl)cccc3c3c4c(c5c6cccc(Cl)c6[nH]c5c32)C(=O)NC4=O)O[C@@H]1CO + Cc1sc2c(c1C)C(c1ccc(Cl)cc1)=N[C@@H](CC(=O)OC(C)(C)C)c1nnc(C)n1-2 [NCGC00250412-19],-234
2,COc1cccc2nc(-c3cccs3)nc(NN3C(=O)C=C(C)C3=O)c12 + Cc1sc2c(c1C)C(c1ccc(Cl)cc1)=N[C@@H](CC(=O)OC(C)(C)C)c1nnc(C)n1-2 [NCGC00250412-19],-408
3,N#CN=C(NCCCCCCOc1ccc(Cl)cc1)Nc1ccncc1 + Cc1sc2c(c1C)C(c1ccc(Cl)cc1)=N[C@@H](CC(=O)OC(C)(C)C)c1nnc(C)n1-2 [NCGC00250412-19],-32.9
4,CNC(=O)c1c(-c2ccc(F)cc2)oc2cc(N(CCO)S(C)(=O)=O)c(C3CC3)cc12 + Cc1sc2c(c1C)C(c1ccc(Cl)cc1)=N[C@@H](CC(=O)OC(C)(C)C)c1nnc(C)n1-2 [NCGC00250412-19],-113
5,N[C@@H](Cc1ccc(O)c(O)c1)C(=O)O + Cc1sc2c(c1C)C(c1ccc(Cl)cc1)=N[C@@H](CC(=O)OC(C)(C)C)c1nnc(C)n1-2 [NCGC00250412-19],57.6
6,Cc1ccc(-c2ncn(-c3ccc(Nc4nccc(-c5cccc(N6CCOCC6)c5)n4)cc3)n2)cn1 + Cc1sc2c(c1C)C(c1ccc(Cl)cc1)=N[C@@H](CC(=O)OC(C)(C)C)c1nnc(C)n1-2 [NCGC00250412-19],-78.7
7,O=C(O)[C@H]1O[C@@H](Oc2cc3oc(-c4ccccc4)cc(=O)c3c(O)c2O)[C@H](O)[C@@H](O)[C@@H]1O + Cc1sc2c(c1C)C(c1ccc(Cl)cc1)=N[C@@H](CC(=O)OC(C)(C)C)c1nnc(C)n1-2 [NCGC00250412-19],-92.6
8,C/C=C(/C)C(=O)O[C@H]1C(C)=C[C@]23C(=O)[C@@H](C=C(CO)[C@@H](O)[C@]12O)[C@H]1[C@@H](C[C@H]3C)C1(C)C + Cc1sc2c(c1C)C(c1ccc(Cl)cc1)=N[C@@H](CC(=O)OC(C)(C)C)c1nnc(C)n1-2 [NCGC00250412-19],104
9,CCNC(=O)c1noc(-c2cc(C(C)C)c(O)cc2O)c1-c1ccc(CN2CCOCC2)cc1 + Cc1sc2c(c1C)C(c1ccc(Cl)cc1)=N[C@@H](CC(=O)OC(C)(C)C)c1nnc(C)n1-2 [NCGC00250412-19],-382
10,Clc1cccc(-n2nnnc2NCc2ccccc2Oc2ccccn2)c1Cl + Cc1sc2c(c1C)C(c1ccc(Cl)cc1)=N[C@@H](CC(=O)OC(C)(C)C)c1nnc(C)n1-2 [NCGC00250412-19],-103
11,COCC1OC(=O)c2coc3c2C1(C)C1=C(C3=O)C2CCC(O)C2(C)CC1OC(C)=O (configuration not stated) + Cc1sc2c(c1C)C(c1ccc(Cl)cc1)=N[C@@H](CC(=O)OC(C)(C)C)c1nnc(C)n1-2 [NCGC00250412-19],-423
12,CC(C)(O)c1cc2nc(-c3cnc(N)nc3)nc(N3CCOCC3)c2s1 + Cc1sc2c(c1C)C(c1ccc(Cl)cc1)=N[C@@H](CC(=O)OC(C)(C)C)c1nnc(C)n1-2 [NCGC00250412-19],-253
13,COC[C@H]1OC(=O)c2coc3c2[C@@]1(C)C1=C(C3=O)[C@@H]2CCC(=O)[C@@]2(C)C[C@H]1OC(C)=O + Cc1sc2c(c1C)C(c1ccc(Cl)cc1)=N[C@@H](CC(=O)OC(C)(C)C)c1nnc(C)n1-2 [NCGC00250412-19],-484
14,NC(=O)Nc1cc(-c2ccc(CN3CCOCC3)cc2)sc1C(N)=O + Cc1sc2c(c1C)C(c1ccc(Cl)cc1)=N[C@@H](CC(=O)OC(C)(C)C)c1nnc(C)n1-2 [NCGC00250412-19],-229
15,Cc1c(CN2CCN(C(=O)[C@H](C)O)CC2)sc2c(N3CCOCC3)nc(-c3cnc(N)nc3)nc12 + Cc1sc2c(c1C)C(c1ccc(Cl)cc1)=N[C@@H](CC(=O)OC(C)(C)C)c1nnc(C)n1-2 [NCGC00250412-19],-434
16,CC(C)c1cc(C(=O)N2Cc3ccc(CN4CCN(C)CC4)cc3C2)c(O)cc1O + Cc1sc2c(c1C)C(c1ccc(Cl)cc1)=N[C@@H](CC(=O)OC(C)(C)C)c1nnc(C)n1-2 [NCGC00250412-19],-247
17,CC(C)(C)OC(=O)Nc1ccc(-c2cc(C(=O)NCCCCCCC(=O)NO)no2)cc1 + Cc1sc2c(c1C)C(c1ccc(Cl)cc1)=N[C@@H](CC(=O)OC(C)(C)C)c1nnc(C)n1-2 [NCGC00250412-19],-161
18,CC(=O)Nc1sc2c(c1-c1nc3ccccc3s1)CNC2 + Cc1sc2c(c1C)C(c1ccc(Cl)cc1)=N[C@@H](CC(=O)OC(C)(C)C)c1nnc(C)n1-2 [NCGC00250412-19],354
